Screens as filed in PubChem BioAssay.
Cycloheximide cs – counter-screen hit for Shiga toxin inhibitors, cycloheximide; AID 2314; max response, %; hit rate 12% among 300,000; cell reporter, cycloheximide protein synthesis inhibition counterscreen; in the data active = max response mostly above about 13%, no sharp cut-off; inactive = mostly below about 14%; note: read at 38.3 µM for the half of the compounds with a filed dose; 0% is about no effect
HCMV antiviral – inhibitors of human cytomegalovirus; HFF cells, HCMV-luciferase reporter, 72 h; hits give low values; activity change, negative = inhibition, % at 57.5 µM; hit rate 4.5% among 410,000; AID 1259415; in the data active = activity change below about -60%; inconclusive = no clear call, values can overlap the other calls; inactive = above about -39%; note: % is set by controls: 0 for no effect and ±100 for the full control effect
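Two compound doses tested in HFFs infected with HCMV-luciferase, MOI 1 PFU/cell, 72 h at 37C. Lysate luminescence read with OneGlo; data normalized against buffer-only and 10uM Salinomycin inhibitor controls.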
HCV inhibitor – inhibitors of hepatitis C virus infection. Huh7.5.1 HCVcc-Cre infection, luciferase reporter, 44 h. Potency, µM (highest dose often 41.8 µM), inactives show at the highest dose activity change, negative = inhibition, usual class: inhibitors. hit rate 3.4% among 340,000. AID 651820; note: potency is the fitted concentration of half-maximal effect; % is set by controls: 0 for no effect and ±100 for the full control effect
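Infectious HCVcc-Cre (~0.5 moi) was added to cells just after compound, with cells seeded 4 h earlier at 1,000 per well. Luciferase activity after 44 h culture reported infection; substrate was incubated 15 min at room temperature before reading.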
Pf growth 96h – P. falciparum growth inhibition at 96 hours; P. falciparum luciferase reporter growth, 96 h; Potency, µM (highest dose often 28.7 µM), without a hit: top-dose activity change, negative = inhibition, usual class: inhibitors; hit rate 6.9% among 320,000; note: potency is the fitted concentration of half-maximal effect; % is set by controls: 0 for no effect and ±100 for the full control effect
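Two parasite generations (96 h, 37 C, 5% CO2) of compound exposure in infected erythrocytes (0.05% parasitemia, 2% hematocrit). Luciferase-reporter P. falciparum; decreased luminescence indicates inhibited growth, aimed at apicoplast-acting delayed death.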
Shiga inhibitor – inhibitors of Shiga toxin in Vero cells | Vero cells, Shiga toxin protein synthesis inhibition reporter | inhibition, % at 38.7 µM | hit rate 9.2% among 290,000 | AID 2315; in the data active = inhibition mostly above about 28%, no sharp cut-off; inactive = mostly below about 43%; note: 0% is about no effect
Pf growth 48h – inhibits P. falciparum growth in the first generation, 48 h. P. falciparum luciferase growth in erythrocytes, 48 h. Potency, µM (doses to about 28.7 µM), without a hit: at the highest dose activity change, negative = inhibition, usual class: inhibitors. hit rate 5.9% among 310,000; note: potency is the fitted concentration of half-maximal effect; % is set by controls: 0 for no effect and ±100 for the full control effect
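Erythrocytes infected with P. falciparum carrying an integrated firefly luciferase reporter (2% hematocrit, 0.1% parasitemia final) were exposed to compounds in RPMI 1640 with 0.5% Albumax at 37 C, 5% CO2. Growth inhibition was scored as reduced luminescence.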
Starred values were filed as active, the others as inactive; ? = inconclusive; . = not tested or not shown. Shown are actives, neighbours in structure and some others; about 21% of the full set was active somewhere. Unless noted, calls come from the whole dose curve; as a rule, active = well fitted inhibition curve with a large enough effect; inconclusive = small, poorly fitted or top-dose-only effect, or another doubt; inactive = no such curve, though single readings can be large or run the other way.

SMILES | Cycloheximide cs | HCMV antiviral | HCV inhibitor | Pf growth 96h | Shiga inhibitor | Pf growth 48h
CSc1ccc(/C=C/C(=O)OCC(=O)N2CCCCCC2)cc1 | . | 8 | -13% | . | . | .
CCc1nc2c(sc3nc4c(cc32)COC(C)(C)C4)c(=O)n1Cc1ccccc1 | -4 | -36 | . | ? | -2 | ?
COc1ccc(CCN(C)C2CCCN(S(=O)(=O)c3ccccc3F)C2)cc1OC (stereo not drawn) | -2 | 5 | -4% | 13µM* | -11 | ?
Cc1cccc(OCCCC(=O)NCC(=O)Nc2cccc(C)c2C)c1 | -1 | -30 | -12% | -18% | 16 | -22%
CCC(=NCCc1c[nH]c2ccccc12)c1c(O)n(-c2ccc(C)cc2)c(=O)[nH]c1=O | -1 | -4 | -1% | ? | 9 | ?
COc1cccc(CNC(=O)c2cc(-c3cccs3)nc3ccccc23)c1 | . | 14 | . | . | . | .
Cc1cc(N2CCC(C)CC2)nc2cccc(O)c12 | 23 | -39 | ? | 12µM* | 55 | .
O=C(NCCc1ccc2c(c1)OCCO2)c1ccccn1 | 42* | 38 | -7% | 223% | 78* | 165%
N#Cc1ccccc1NC(=O)Nc1cccs1 | -3 | -10 | 13% | 17% | -22 | ?
CC(C)(C)c1ccc(C(=O)CS(=O)(=O)c2ccccc2)cc1 | 38* | 0 | 1% | 217% | 88* | 349%
CCOC(=O)CS(=O)(=O)c1ccc2ccccc2c1 | -3 | 17 | -8% | 29% | -7 | 4%
C#CCN1CCN(c2cccc(C(F)(F)F)c2)CC1 | 0 | ? | 7% | 20% | -10 | 35%
COC(=O)[C@@H](CC(C)C)N(Cc1ccccc1)S(=O)(=O)N(Cc1ccccc1)[C@@H](CC(C)C)C(=O)OC | . | ? | 26% | . | . | .
Cc1ccc(C2NC(=O)NC3=C2CCc2ccccc23)cc1 (stereo not drawn) | 57* | 14 | -28% | 4% | 71* | 117%
COc1ccc(C2CC(=O)C=C(NCc3ccccc3)C2)cc1 (stereo not drawn) | 11 | -33 | -21% | ? | 18 | -25%
Cc1cc(C)c2nc(N(CCCN(C)C)C(=O)C3=COCCO3)sc2c1 | . | -2 | 32µM* | ? | . | 12µM*
COc1ccccc1OCCC(=O)Nc1ccc2c(c1)OCO2 | . | -7 | -15% | . | . | .
COc1ccccc1C(=O)NC(=S)/C=C1/N(C)c2ccccc2C1(C)C | 14* | -92* | ? | ? | 44 | ?
COc1cccc(CNC(=O)c2ccc(CN3CC(=O)N4CCCCC4C3=O)cc2)c1 (stereo not drawn) | . | -24 | . | . | . | .
COC(=O)CCS(=O)(=O)c1nc(-c2ccccc2)cc(C(F)(F)F)n1 | 1 | . | ? | . | -17 | 2%
CC(C)=CCC/C(C)=C/COc1c2ccoc2cc2oc(=O)ccc12 | 14 | . | . | . | 13 | .
Cc1[nH]c2ccccc2c1/C=N/NC(=O)c1cccc(F)c1 | 26* | -30 | -3% | ? | 62* | 20%
CCCNC(=O)/C=C/c1ccc(C(C)C)cc1 | 47* | 22 | -9% | 13µM* | 64* | ?
Cc1cc(C(=O)N/N=C/c2ccc(C)o2)c2ccccc2n1 | -2 | -63* | -5% | -25% | 45 | 41%
COC(=O)c1c(Oc2ccc(C(C)=O)cc2)nnc(-c2ccccc2)c1-c1ccccc1 | . | -14 | . | . | . | .
Cc1ccc(S(=O)(=O)N2CCC[C@H]2C(=O)OCc2cc(=O)oc3cc(C)ccc23)cc1 | . | -9 | 12% | . | . | .
Cc1ccc(S(=O)(=O)N(Cc2ccccc2F)C(=O)N2CCN(C)CC2)cc1 | . | -12 | 4% | 7% | . | ?
CCc1cc2c(cc3c(=O)n(CC(=O)N4CCN(c5ccccn5)CC4)nc(CC)n32)s1 | -1 | -6 | 7.9µM* | 26% | -2 | 2%
Cc1ccc(-c2nc3ccccc3c(=O)n2-c2cc(C)ccn2)cc1 | 30* | -24 | . | 7% | 48 | -7%
